Values joined by “and” are separate entries in the source; they are usually repeats but may differ in a detail not shown here. Equal values may be shown once. Results filed as inconclusive are left out. Active and inactive are the calls of the source. Unless noted, calls come from the whole dose curve; as a rule, active = well fitted curve in the direction sought with a large enough effect; inconclusive = small, poorly fitted or top-dose-only effect, or another doubt; inactive = no such curve, though single readings can be large; an effect the other way counts as inactive or inconclusive.

Our source for the Potency, activity change, negative = inhibition and max response values is PubChem BioAssay (NCATS).

Experiment [1] has as its target DNA repair nuclease/redox regulator APEX1 (Homo sapiens) (UniProt P27695). Nature of the experiment: qHTS Validation Assay for Inhibitors of the Human Apurinic/apyrimidinic Endonuclease 1 (APE1) (AID 1705;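 note: TAMRA fluorescence gain over two minutes as APE1 cuts a quenched THF abasic duplex; % is set by controls: 0 for no effect and ±100 for the full control effect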). In outline:
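Read-out: TAMRA fluorescence (525 nm ex, 598 nm em) from cleavage of a quenched THF abasic-site duplex, 50 nM final; activity taken as intensity change between third and first of three reads 60 s apart.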
A general note: In qHTS, concentration-response curves come from the screen itself.

Experiment [2] can be described thus: Counterscreen for APE1 Inhibitors: Fluorescent Dye Displacement Validation Assay (AID 1707).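 Note: plate controls were ThO with dsDNA and no compound for no effect and ThO without dsDNA for full effect.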 In outline:
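Reaction mixture of 250 nM Thiazole Orange and 50 nM double-stranded abasic-site DNA was dispensed, compounds were pin-transferred, and fluorescence was read at endpoint (480 nm ex, 540 nm em). Reduced fluorescence indicated dye displacement by DNA binding.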

The target in experiment [3] is Endonuclease 4 (Escherichia coli (strain K12)) (UniProt P0A6C1). The experiment can be described thus: Counterscreen for APE1 Inhibitors: qHTS Validation Assay for Inhibitors of Endonuclease IV (AID 1708). Note: % is set by controls: 0 for no effect and ±100 for the full control effect. In outline: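 Conditions: 2 nM enzyme, 50 nM TAMRA/BHQ-2 substrate, pH 7.5 Tris buffer with 2 mM MgCl2, RT. Compound preincubation 15 min; readout three fluorescence reads 60 s apart, third-minus-first.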
(In general: Counterscreens check selectivity or assay interference.)

A short description of experiment [4]: qHTS for differential inhibitors of proliferation of Plasmodium falciparum line 7G8 (AID 1815).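 For activity change, negative = inhibition: plate controls were vehicle wells for no effect and reference inhibitor wells for full effect.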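 Note: parasite growth measured after three days of incubation.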 Note: potency is the fitted concentration of half-maximal effect.
Experiment [5] in a line: qHTS for differential inhibitors of proliferation of Plasmodium falciparum line GB4 (AID 1816).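 For activity change, negative = inhibition: 0% = vehicle DMSO and -100% = reference inhibitor.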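 Note: parasite growth measured after 72 h incubation.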 Note: potency is the fitted concentration of half-maximal effect. To be noted: Potency: Plasmodium falciparum GB4 proliferation inhibition.
Experiment [6] is described as follows: qHTS for differential inhibitors of proliferation of Plasmodium falciparum line 3D7 (AID 1876). Note: potency is the fitted concentration of half-maximal effect.
The nature of experiment [7]: qHTS for differential inhibitors of proliferation of Plasmodium falciparum line D10 (AID 1877).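 For activity change, negative = inhibition: plate controls were vehicle wells for no effect and reference inhibitor wells for full effect.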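 Note: parasites grown with compound for 72 h before DNA staining.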 Note: potency is the fitted concentration of half-maximal effect.
Experiment [8] can be described thus: qHTS for differential inhibitors of proliferation of Plasmodium falciparum line Dd2 (AID 1882).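 For activity change, negative = inhibition: plate controls were DMSO vehicle for no effect and 0.29 µM artemisinin for full effect.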 Note: nearly all actives have a fitted effect of over 65% in size. Note: potency is the fitted concentration of half-maximal effect. To be noted: Potency: Plasmodium falciparum Dd2 proliferation inhibition. A digest of the protocol: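 SYBR Green DNA fluorescence (ex 485, em 535 nm) after overnight lysis quantifies parasite growth; compound exposure lasted 72 h at 37 C on infected red cells at 2.5% hematocrit, 0.3% parasitemia (final). Artemisinin 0.29 uM and vehicle wells define normalization.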

Experiment [9] is described as follows: qHTS for differential inhibitors of proliferation of Plasmodium falciparum line W2 (AID 1883).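 For activity change, negative = inhibition: 0% = vehicle wells and -100% = control inhibitor wells.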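 Note: parasites grown with compound for 72 h before lysis and staining.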 Note: potency is the fitted concentration of half-maximal effect. To be noted: Potency: Plasmodium falciparum W2 proliferation inhibition.
Experiment [10] can be described thus: qHTS Assay for Lipid Storage Modulators (AID 1519; calls by dose curve; for activity change, negative = inhibition: % is set by controls: 0 for no effect and ±100 for the full control effect). The following applies: Drosophila S3 cells, BODIPY lipid droplet/cell ratio, laser cytometry, cells loaded with oleic acid; for activity change, negative = inhibition: at 57.5 µM (top of the series). A digest of the protocol:
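Cells seeded at 5,000 per well were treated with compounds over a concentration series and loaded with oleic acid (400 uM, as added). Lipid droplet fluorescence (488 nm excitation, 500-530 nm channel) was read by laser-scanning cytometry and normalized to 20 uM Triacsin C.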

[11] abbreviates: measured here: cell count channel max response.
Where [12] appears, read: measured here: lipid channel max response.

Chain of DNA repair nuclease/redox regulator APEX1 (Homo sapiens) (P27695 whole entry, looked up): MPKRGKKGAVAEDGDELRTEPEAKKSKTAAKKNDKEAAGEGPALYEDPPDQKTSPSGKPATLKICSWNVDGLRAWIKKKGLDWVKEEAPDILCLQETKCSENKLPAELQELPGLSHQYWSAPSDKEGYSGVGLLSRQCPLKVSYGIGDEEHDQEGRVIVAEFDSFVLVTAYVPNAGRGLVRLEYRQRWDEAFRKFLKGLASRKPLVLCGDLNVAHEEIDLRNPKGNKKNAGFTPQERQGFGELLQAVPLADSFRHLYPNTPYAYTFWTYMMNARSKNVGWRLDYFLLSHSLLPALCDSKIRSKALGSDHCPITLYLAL

For `C[N+](C)(C)CCOC(=O)CBr`, the Potency result in experiment [1], in [2], in experiment [3], in [4], in experiment [5] and in experiment [6] was “inactive” each time. Besides, the Potency entry in [7], in experiment [8] and in experiment [9] was “inactive” throughout.
Consider `CN1CCC(c2c[nH]c3ccc(O)cc23)CC1`, for which the activity change, negative = inhibition in experiment [10] is 2.83% (inactive) and 0.677% (inactive). Further, the max response in experiment [10] (setting [11]) is 19.5% and 47.8%; in experiment [10] (setting [12]) it was 24% and 52.3%. In addition, the Potency entry in experiment [1] and in experiment [8] was “inactive” each time. Moreover, the Potency is 10 µM (active) in experiment [6] and 8.91 µM (active) in [9].
For the compound `OCc1cnc[nH]1`, the activity change, negative = inhibition in experiment [10] was 1.18% (inactive). The max response is 7.21% in experiment [10] (setting [11]) and 9.78% in experiment [10] (setting [12]). For the same compound, the Potency entry in experiment [1], in experiment [3] and in experiment [8] was “inactive” in each case. Further, in experiment [5], the Potency is 7.94 µM (active).
In the case of `C[Se]C[C@H](N)C(=O)O`, the Potency result in experiment [1], in experiment [2], in [3], in [4], in [5] and in experiment [6] was “inactive” in each case. In addition, the Potency entry in experiment [7], in experiment [8] and in experiment [9] was “inactive” in each case.
Take `C[C@H](N)CN1CCc2ccc(Br)cc21`: the activity change, negative = inhibition in experiment [10] is 0.866% (inactive). For the same compound, the max response in experiment [10] (setting [11]) is -15.5%; in [10] (setting [12]) it was -16.4%. Further, the Potency result in experiment [1] is “inactive”. Also, the Potency was 8.91 µM (active) in experiment [4]; 1.26 µM (active) in experiment [5]; 8.91 µM (active) in experiment [6]; 8.91 µM (active) in experiment [8]; 2.24 µM (active) in [9].
`NCCc1ccc(S(=O)(=O)F)cc1`: the Potency result in experiment [1], in experiment [2], in [3], in experiment [4], in experiment [5] and in experiment [6] was “inactive” throughout. For the same compound, the Potency entry in experiment [7] and in experiment [8] was “inactive” each time.
Consider `CC(N)[C@H](O)c1ccc(O)c(O)c1` (some centres not stated), for which, in experiment [10], the activity change, negative = inhibition was 0.659% (inactive). Besides, the max response in [10] (setting [11]) was found to be 1.77%; in [10] (setting [12]), 2.21%. Further, the Potency result in experiment [2], in [3], in [4], in experiment [5], in experiment [6] and in experiment [7] was “inactive” throughout. For the same compound, the Potency result in experiment [8] was “inactive”.
`OC1CCCCC1N1CCC(c2ccccc2)CC1` (configuration not stated): in experiment [10], the activity change, negative = inhibition was 6.18% (inactive). Moreover, the max response in experiment [10] (setting [11]) stood at 4.61%; in experiment [10] (setting [12]) it was 12.5%. The Potency result in experiment [2], in [3], in [6], in [7] and in [8] was “inactive” in each case. The Potency in experiment [9] is 10 µM (active).
With `CCCCCCC(C)(C)c1ccc([C@@H]2C[C@H](O)CC[C@H]2CCCO)c(O)c1`, the activity change, negative = inhibition in [10] was -5.44% (inactive). Further, the max response in experiment [10] (setting [11]) was determined as 8.54%; in [10] (setting [12]), 2.73%. Moreover, the Potency result in experiment [2] is “inactive”. Besides, the Potency in experiment [4] was 1.78 µM (active); in experiment [5], 2.24 µM (active); in experiment [6] it was 5.01 µM (active); in [7], 7.94 µM (active); in [8] it was 4.47 µM (active); in [9], 2.24 µM (active).
Take `CO[C@H]1CC=C2CCN3CCC4=C(CC(=O)OC4)[C@]23C1`: the Potency entry in experiment [1], in experiment [2], in [4], in experiment [5], in experiment [6] and in [7] was “inactive” throughout. Moreover, the Potency entry in experiment [8] and in experiment [9] was “inactive” throughout.
Turning to `COc1ccc2c(c1)/C(=C/c1cnc[nH]1)C(=O)N2`, in experiment [1], the Potency result was “inactive”. For the same compound, the Potency in experiment [4] was 7.08 µM (active); in [5], 8.91 µM (active); in experiment [6], 12.6 µM (active); in experiment [7], 14.1 µM (active); in experiment [8] it was 12.6 µM (active); in [9] it was 7.08 µM (active).
On to `CCN(CC)c1ncnc2c1ncn2[C@@H]1O[C@H](COP(=O)(O)OP(=O)(O)C(Br)(Br)P(=O)(O)O)[C@@H](O)[C@H]1O`, for which the Potency entry in experiment [1], in experiment [3], in experiment [4], in experiment [5], in experiment [6] and in [7] was “inactive” each time. Besides, the Potency result in experiment [8] and in [9] was “inactive” in each case.
`Cc1sc2ccccc2c1CC1=NCCN1`: the Potency entry in experiment [1], in [2] and in [3] was “inactive” each time. Further, the Potency in experiment [5] was 14.1 µM (active); in experiment [9], 8.91 µM (active).
Consider `CC(N)c1cccc(Cl)c1Cl` (configuration not stated), for which the Potency result in [1], in experiment [2], in [3], in experiment [6] and in experiment [7] was “inactive” each time. Besides, the Potency in experiment [5] was 11.2 µM (active); in experiment [9], 8.91 µM (active).
Regarding `CC(C)(C)c1o[nH]c(=O)c1CC(N)C(=O)O` (configuration not stated), the Potency result in experiment [1], in experiment [2], in experiment [4], in [5], in experiment [6] and in experiment [7] was “inactive” throughout. Besides, in [8], the Potency result is “inactive”.
Take `CNC(=O)OCC[N+](C)(C)C`: the Potency result in experiment [2], in [3], in experiment [4], in experiment [5], in [6] and in experiment [8] was “inactive” throughout. The Potency entry in experiment [9] is “inactive”.
